According to the supplement of paper PMC12350171:
Where a name gives a salt, the structure may show the parent alone. Values without a mark were called inactive.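 Rule for the calls: active = AUC significantly below DMSO controls by Student t-fit with adjusted P under 0.01; inactive = not significantly reduced.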

tested on: Haemophilus parainfluenzae; assay: growth AUC normalised to DMSO control (fraction of control); higher = less growth inhibition, active = hit call of the paper; details: 20 µM
Method in brief: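 For the AUC endpoint, growth curves were integrated by the trapezoidal rule up to the exponential-to-stationary transition and normalised to DMSO controls on the same plate. The curves came from OD578 readings taken hourly for 24 h, in three biological replicates. Pathogens had been passaged anaerobically twice and inoculated at an OD578 of 0.01 into pre-reduced mGAM plates carrying 20 μM compound and 1% DMSO, sealed with breathable membranes. Medium for Haemophilus parainfluenzae also contained hemin and NAD.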

SMILES | growth AUC normalised to DMSO control
COc1nc(C)nc(Cl)c1NC1=NCCN1 [Moxonidine] | 1.01
Cc1ccccc1N1C(=O)c2cc(S(N)(=O)=O)c(Cl)cc2NC1C (stereo not drawn) [Metolazone] | 0.966
CCC(C)(CN(C)C)OC(=O)c1ccccc1 (stereo not drawn) [Amyleine hydrochloride] | 1.01
CO[C@H]1/C=C/O[C@@]2(C)Oc3c(C)c(O)c4c(O)c(c5c(nc6cc(C)ccn65)c4c3C2=O)NC(=O)/C(C)=C\C=C\[C@H](C)[C@H](O)[C@@H](C)[C@@H](O)[C@@H](C)[C@H](OC(C)=O)[C@@H]1C [Rifaximin] | 0.026 (active)
O=C(OCCOCCO)c1ccccc1Nc1cccc(C(F)(F)F)c1 [Etofenamate] | 0.992
CC(=O)O[C@H]1C[C@@H]2CC[C@@H]3[C@H](CC[C@@]4(C)[C@H]3C[C@H]([N+]3(C)CCCCC3)[C@@H]4OC(C)=O)[C@@]2(C)C[C@@H]1N1CCCCC1 [Vecuronium bromide] | 1.05
CN(C)CCOC(=O)C(c1ccccc1)C1(O)CCCC1 (stereo not drawn) [Cyclopentolate hydrochloride] | 1.04
O=C1O[C@H]([C@@H](O)CO)C(O)=C1O [Ascorbic acid] | 1.06
